This note sets out measurements from PubChem BioAssay (Tox21).

The structures appear in SMILES notation. Values without a mark were called inactive. Results filed as inconclusive are left out. Activity calls are given as the source filed them. Calls come from the whole dose curve; as a rule, active = well fitted curve in the direction sought with a large enough effect in the repeat runs; inconclusive = weak or mixed curves; inactive = no such curve, though single readings can be large; an effect the other way counts as inactive or inconclusive.

Experiment [1] in a line: qHTS RealTime-Glo MT Cell Viability Assay in HepG2 cells - 24 hour (AID 1224867). Note: nearly all actives have a fitted effect of over 50% in size. The essentials: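 HepG2 suspension premixed with RealTime-Glo reagents is plated at 600 cells per well and left 5 h at 37 C/5% CO2. Compounds in DMSO then go in, and bioluminescence reflecting viable cell number is recorded over 40 h.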
In general terms: Quantitative high-throughput screening tests each substance at several concentrations.

Experiment [2] can be described thus: qHTS RealTime-Glo MT Cell Viability Assay in HEK293 cells - 32 hour (AID 1224868). Note: top concentration of the series differs between compounds; nearly all actives have a fitted effect of over 50% in size. The essentials: (§1)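 Reads taken at 0, 8, 16, 24, 32 and 40 h from the same wells. HEK293 cells (600/well) carried RealTime-Glo reagents from seeding, with compound added after a 5 h settle at 37 C.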
The nature of experiment [3]: A CellTox Green Cytotoxicity Assay to monitor cytotoxicity in HEK293 cells - 40 hour (AID 1224871). Note: nearly all actives have a fitted effect of over 45% in size. Note: potency is the fitted concentration of half-maximal effect. The essentials:
(§2)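 Each value comes from one timepoint of a single continuous run in which HEK293 cells with CellTox Green were exposed to compound for up to 40 h at 37 C, dye fluorescence rising with cell death.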

The nature of experiment [4]: qHTS RealTime-Glo MT Cell Viability Assay in HEK293 cells - 16 hour (AID 1224872). Note: top concentration of the series differs between compounds; nearly all actives have a fitted effect of over 50% in size. The essentials:
as §1

Experiment [5] in a line: qHTS RealTime-Glo MT Cell Viability Assay in HepG2 cells - 8 hour (AID 1224873). Note: nearly all actives have a fitted effect of over 55% in size. An outline of the steps:
(§3)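 HepG2 cells (600/well) mixed with RealTime-Glo MT reagent, settled 5 h at 37 C/5% CO2 before compound addition. Nonlytic NanoLuc luminescence from viable-cell prosubstrate reduction read repeatedly during 40 h treatment at 37 C.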

Experiment [6] is described as follows: qHTS RealTime-Glo MT Cell Viability Assay in HEK293 cells - 40 hour (AID 1224874). Note: nearly all actives have a fitted effect of over 50% in size. The conditions noted are these: RealTime-Glo luminescence; max response: active compounds read low. The essentials:
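qHTS format; HEK293 cells with NanoLuc/prosubstrate reagent, 37 C/5% CO2 for 5 h pre-dosing; compounds 23 nL in DMSO; luminescence at each time point reflects viable cells.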

Experiment [7] can be described thus: A CellTox Green Cytotoxicity Assay to monitor cytotoxicity in HEK293 cells - 24 hour (AID 1224875). Note: series mostly up to about 77 µM; nearly all actives have a fitted effect of over 45% in size. An outline of the steps:
as §2

Experiment [8] is described as follows: A CellTox Green Cytotoxicity Assay to monitor cytotoxicity in HepG2 cells - 16 hour (AID 1224876). Note: nearly all actives have a fitted effect of over 45% in size. An outline of the steps: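 Continuous culture of HepG2 cells with a membrane-impermeant DNA dye; rising fluorescence marks dead cells. Compound exposure lasted up to 40 h at 37 C, with reads every 8 h from 0 h.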
A short description of experiment [9]: qHTS RealTime-Glo MT Cell Viability Assay in HepG2 cells - 40 hour (AID 1224870). Note: nearly all actives have a fitted effect of over 50% in size. An outline of the steps:
as §3

A short description of experiment [10]: A CellTox Green Cytotoxicity Assay to monitor cytotoxicity in HEK293 cells - 0 hour (AID 1224869). Note: nearly all actives have a fitted effect of over 50% in size. The essentials: as §2
% is set by controls: 0 for no effect and ±100 for the full control effect.

As for `CCC(C)OC(C)CC` (centres undefined), the compound was classed as inactive in [1] and in [5]. Further, the Potency result in [2], in experiment [3], in [4], in experiment [7] and in experiment [8] was “inactive” throughout. Further, the max response in experiment [6] was -6.97%.
For `NCC1(Cc2noc(=O)[nH]2)CCCCC1`, the compound was called inactive in [1], in experiment [9] and in experiment [5]. For the same compound, the Potency entry in experiment [2], in experiment [3], in experiment [4], in experiment [7] and in [8] was “inactive” throughout.
As for `C#CCN[C@@H]1CCc2ccccc21`, the call in [1], in [9] and in experiment [5] was inactive. The Potency result in experiment [10], in [3], in experiment [4], in experiment [7] and in [8] was “inactive” each time. Besides, in experiment [6], the max response was -4.89%.
Regarding `C=CC/C=C/C`, the outcome in experiment [1], in experiment [9] and in experiment [5] was inactive. Moreover, the Potency entry in [2], in experiment [3], in experiment [4], in experiment [7] and in experiment [8] was “inactive” throughout. Further, the max response in experiment [6] is -0.772%.
In the case of `CC(C)(CO)C(O)C(=O)NCCCO` (centres undefined), the result in experiment [1], in [9] and in experiment [5] was inactive. Further, the Potency result in [2], in experiment [3], in experiment [4], in experiment [7] and in [8] was “inactive” throughout. Also, the max response in [6] was 2.36%.
As for `Cc1ncc([N+](=O)[O-])n1CC(C)O` (centres undefined), the call in [1], in experiment [9] and in experiment [5] was inactive. For the same compound, the Potency result in experiment [10], in experiment [3], in [4], in experiment [7] and in [8] was “inactive” in each case. In experiment [6], the max response was -2.46%.
Regarding `CC(=O)OCC(=O)Nc1cc(C#N)cc(NC(=O)COC(C)=O)c1Cl`, the compound was classed as inactive in [1], in [9] and in [5]. Further, the Potency result in experiment [2], in [3], in experiment [4], in experiment [7] and in experiment [8] was “inactive” throughout. Moreover, the max response in experiment [6] was 0.686%.
Consider `CCCSSCCC`, for which the compound was classed as inactive in [1], in experiment [9] and in experiment [5]. In addition, the Potency entry in experiment [2], in experiment [3], in experiment [4], in experiment [7] and in experiment [8] was “inactive” in each case. The max response in experiment [6] is 2.19%.
For `OCC(O)CN1CCN(c2ccccc2)CC1` (centres undefined), the result in experiment [1], in [9] and in experiment [5] was inactive. For the same compound, the Potency entry in experiment [2], in experiment [3], in experiment [4] and in experiment [8] was “inactive” in each case. In addition, the max response in experiment [6] was 1.76%.
For `CCNC(=O)NCc1cccc(Cl)c1`, the outcome in experiment [1], in [9] and in [5] was inactive. The Potency result in experiment [2], in experiment [3], in experiment [7] and in experiment [8] was “inactive” each time. Besides, in [6], the max response was 0.19%.
Consider `CC(=O)c1cc(C)oc1C`, for which the compound was classed as inactive in [1], in experiment [9] and in experiment [5]. Further, the Potency entry in experiment [2], in experiment [3], in [4] and in [8] was “inactive” each time. The max response in [6] is -0.494%.
With `O=C(O)CCCCCC(=O)O`, the call in experiment [1] and in experiment [5] was inactive. Moreover, the Potency result in experiment [2], in [4] and in experiment [8] was “inactive” each time. The Potency in [3] is 22 µM (active). In experiment [6], the max response is 0.774%.
Consider `O=Cc1ccccc1Cl`, for which the outcome in experiment [1], in experiment [9] and in experiment [5] was inactive. Further, the Potency entry in experiment [2], in [4] and in experiment [8] was “inactive” throughout. In addition, in experiment [6], the max response is 4.59%.
Turning to `CC(O)CC(C)O` (centres undefined), the call in experiment [1], in experiment [9] and in experiment [5] was inactive. Besides, the Potency result in [10], in [3], in experiment [4], in experiment [7] and in experiment [8] was “inactive” in each case. Besides, the max response in experiment [6] is 0.995%.
Regarding `COC(=O)c1cccc(Cl)c1`, the compound was classed as inactive in [1], in experiment [9] and in [5]. Further, the Potency result in [2], in experiment [4], in experiment [7] and in experiment [8] was “inactive” throughout. Also, the max response in [6] is 11%.
Take `C=CC(=O)OCC1CCCO1` (centres undefined): the compound was called inactive in [1], in experiment [9] and in experiment [5]. Moreover, the Potency entry in experiment [10], in experiment [3], in [4], in [7] and in experiment [8] was “inactive” each time. Further, the max response in experiment [6] is 0.647%.
For `Cc1ccc(C)c([N+](=O)[O-])c1`, the compound was classed as inactive in [1], in experiment [9] and in experiment [5]. For the same compound, the Potency result in experiment [2], in experiment [3], in [4] and in [8] was “inactive” in each case. In addition, the max response in [6] is 12.1%.
For the compound `O=C(CCCl)NCCc1ccccc1`, the result in experiment [1], in experiment [9] and in [5] was inactive. Moreover, the Potency result in [10], in experiment [4] and in experiment [8] was “inactive” throughout. The max response in experiment [6] is 5.46%.
Take `CSc1cnccn1`: the outcome in [1], in experiment [9] and in experiment [5] was inactive. In addition, the Potency result in experiment [10], in experiment [3], in experiment [7] and in [8] was “inactive” in each case.
For `Cc1ccc(C(=O)O)cc1[N+](=O)[O-]`, the result in [1] and in experiment [5] was inactive. The Potency entry in experiment [10], in experiment [3], in experiment [7] and in [8] was “inactive” throughout. Also, in experiment [6], the max response is 6.44%.
As to `CCOC(=O)CC1(C)OCC(C)O1` (centres undefined), the result in experiment [1], in experiment [9] and in experiment [5] was inactive. Besides, the Potency entry in [3], in [4], in experiment [7] and in [8] was “inactive” each time. In addition, the max response in [6] is 1.97%.
In the case of `CC(C)C1OCCN1CCOC(=O)NCCCCCCNC(=O)OCCN1CCOC1C(C)C` (centres undefined), the outcome in experiment [1] and in [5] was inactive. Moreover, the Potency entry in [10], in experiment [3], in experiment [4], in experiment [7] and in experiment [8] was “inactive” throughout. Moreover, the max response in experiment [6] was 1.59%.
Turning to `CC(=O)CCc1ccc(OC(C)=O)cc1`, the compound was called inactive in experiment [1] and in experiment [5]. In addition, the Potency result in experiment [10], in [3], in experiment [4] and in experiment [8] was “inactive” each time. In addition, the max response in experiment [6] is 2.75%.
For the compound `C=C(C)C1CC=C(C)C(=O)C1` (centres undefined), the result in experiment [1], in experiment [9] and in experiment [5] was inactive. Moreover, the Potency entry in [10], in [3], in experiment [4] and in experiment [8] was “inactive” each time. For the same compound, the max response in experiment [6] was 0.21%.
